Results as given in article PMC8384837, “Expanding the binding specificity for RNA recognition by a PUF domain”.
Substitutions are numbered along the chain they refer to.

Tests used:
Assay in all cases: yeast three-hybrid, YBZ-1, SC-Leu-His + 0.5 mM 3-AT, 4 days
Conditions in all cases: tags: N-Gal4 AD-HA kept; label: inside an RPR1-promoter hybrid RNA with tandem MS2 sites; ssRNA
[1] = biological target: PUM1 PUF domain R4-TPQ (Homo sapiens, UniProt Q14671 828-1176, N971T;H972P)
Procedure, shortened: (§1)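 Pumilio-1 PUF domain libraries, randomized (NNK) at the three base-contacting residues of each repeat, were co-expressed with matching RNA elements from a centromeric plasmid in strain YBZ-1 (LexA–MS2 coat fusion, HIS3 reporter). Transformants were plated on SC-Leu (input) and SC-Leu-His + 0.5 mM 3-AT (selection) for four days, and repeat regions were PCR-amplified and Illumina-sequenced. The interaction score is the log2 change in variant frequency from input to selection, with pseudocount 1 where absent.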

[2] = biological target: PUM1 PUF domain R3-VFG (Homo sapiens, UniProt Q14671 828-1176, C935V;R936F;Q939G)
Procedure, shortened: as §1

[3] = biological target: PUM1 PUF domain R3-RPR (Homo sapiens, UniProt Q14671 828-1176, C935R;R936P;Q939R)
Procedure, shortened: as §1

[4] = biological target: PUM1 PUF domain R7-KFN (Homo sapiens, UniProt Q14671 828-1176, S1079K;N1080F;E1083N)
Procedure, shortened: as §1

[5] = biological target: PUM1 PUF domain R7-QCR (Homo sapiens, UniProt Q14671 828-1176, S1079Q;N1080C;E1083R)
Procedure, shortened: as §1

[6] = biological target: PUM1 PUF domain R1-TWR (Homo sapiens, UniProt Q14671 828-1176, S863T;R864W;Q867R)
Procedure, shortened: as §1

[7] = biological target: T1, PUM1 PUF domain R6-HWR (Homo sapiens, UniProt Q14671 828-1176, N1043H;Y1044W;Q1047R)
T1 sequence: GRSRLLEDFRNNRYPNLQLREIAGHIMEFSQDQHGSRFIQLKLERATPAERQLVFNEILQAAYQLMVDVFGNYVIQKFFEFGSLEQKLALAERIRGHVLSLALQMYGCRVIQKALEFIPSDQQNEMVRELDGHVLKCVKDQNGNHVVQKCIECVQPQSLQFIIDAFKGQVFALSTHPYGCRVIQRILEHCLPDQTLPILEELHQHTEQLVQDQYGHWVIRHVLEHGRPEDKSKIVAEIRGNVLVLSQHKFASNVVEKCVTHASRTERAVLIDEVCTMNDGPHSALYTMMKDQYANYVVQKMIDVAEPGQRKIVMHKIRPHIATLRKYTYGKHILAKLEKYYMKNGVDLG
Procedure, shortened: as §1

[8] = biological target: T2, PUM1 PUF domain R6-FWI (Homo sapiens, UniProt Q14671 828-1176, N1043F;Y1044W;Q1047I)
T2 sequence: T1 sequence with H216F, R220I
Procedure, shortened: as §1

[9] = biological target: PUM1 PUF domain R4-EHD (Homo sapiens, UniProt Q14671 828-1176, N971E;Q975D)
Procedure, shortened: as §1

[10] = biological target: PUM1 PUF domain R4-SMS (Homo sapiens, UniProt Q14671 828-1176, N971S;H972M;Q975S)
Procedure, shortened: as §1

[11] = biological target: PUM1 PUF domain R3-CHG (Homo sapiens, UniProt Q14671 828-1176, R936H;Q939G)
Procedure, shortened: as §1

[12] = biological target: PUM1 PUF domain R8-KWG (Homo sapiens, UniProt Q14671 828-1176, N1122K;Y1123W;Q1126G)
Procedure, shortened: as §1

[13] = biological target: PUM1 PUF domain R5-TRK (Homo sapiens, UniProt Q14671 828-1176, C1007T;Q1011K)
Procedure, shortened: as §1

[14] = biological target: PUM1 PUF domain R5-QQG (Homo sapiens, UniProt Q14671 828-1176, C1007Q;R1008Q;Q1011G)
Procedure, shortened: as §1

[15] = biological target: PUM1 PUF domain R5-PRF (Homo sapiens, UniProt Q14671 828-1176, C1007P;Q1011F)
Procedure, shortened: as §1

[16] = biological target: PUM1 PUF domain R8-KWK (Homo sapiens, UniProt Q14671 828-1176, N1122K;Y1123W;Q1126K)
Procedure, shortened: as §1

[17] = biological target: PUM1 PUF domain R4-HNV (Homo sapiens, UniProt Q14671 828-1176, N971H;H972N;Q975V)
Sequence of PUM1 PUF domain R4-HNV (Q14671 828-1176 N971H/H972N/Q975V): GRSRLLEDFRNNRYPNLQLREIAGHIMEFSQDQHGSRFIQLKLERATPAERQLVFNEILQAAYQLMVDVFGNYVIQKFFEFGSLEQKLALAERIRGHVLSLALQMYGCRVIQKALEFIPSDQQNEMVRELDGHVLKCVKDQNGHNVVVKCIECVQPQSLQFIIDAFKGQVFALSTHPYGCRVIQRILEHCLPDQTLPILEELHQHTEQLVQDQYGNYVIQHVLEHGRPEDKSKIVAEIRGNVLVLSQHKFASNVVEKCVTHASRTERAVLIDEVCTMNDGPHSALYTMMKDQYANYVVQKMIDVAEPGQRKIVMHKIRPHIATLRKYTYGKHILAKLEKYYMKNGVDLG
Procedure, shortened: as §1

[18] = biological target: PUM1 PUF domain R5-DFR (Homo sapiens, UniProt Q14671 828-1176, C1007D;R1008F;Q1011R)
Sequence of PUM1 PUF domain R5-DFR (Q14671 828-1176 C1007D/R1008F/Q1011R): as the sequence (Q14671 828-1176 N971H/H972N/Q975V) above, with H144N, N145H, V148Q, C180D, R181F, Q184R counted along it
Procedure, shortened: as §1

[19] = biological target: PUM1 PUF domain R8-CYN (Homo sapiens, UniProt Q14671 828-1176, N1122C;Q1126N)
Sequence of PUM1 PUF domain R8-CYN (Q14671 828-1176 N1122C/Q1126N): as the sequence (Q14671 828-1176 N971H/H972N/Q975V) above, with H144N, N145H, V148Q, N295C, Q299N counted along it
Procedure, shortened: as §1

[20] = biological target: PUM1 PUF domain R5-HKK (Homo sapiens, UniProt Q14671 828-1176, C1007H;R1008K;Q1011K)
Sequence of PUM1 PUF domain R5-HKK (Q14671 828-1176 C1007H/R1008K/Q1011K): as the sequence (Q14671 828-1176 N971H/H972N/Q975V) above, with H144N, N145H, V148Q, C180H, R181K, Q184K counted along it
Procedure, shortened: as §1

**Q.** How did the binding signal [1] turn out when “GGCUAGAACUAGUGGAUCCCCCGGCGCCCGGCGGCUCGAGCCCGGGUAAGUGUAGAUAGUCUGCAUGCCGCCGGGCGCCAUGCCUGCAGGUCGACUCUAGAAAACAUG” was run?
**A.** Its binding signal is 1.66 log2 enrichment (interaction score).

**Q.** Which results are given for “GGCUAGAACUAGUGGAUCCCCCGGCGCCCGGCGGCUCGAGCCCGGGUAAGUGUAAUUAGUCUGCAUGCCGCCGGGCGCCAUGCCUGCAGGUCGACUCUAGAAAACAUG”?
**A.** binding signal [2]: 4.61 log2 enrichment (interaction score); binding signal [3]: 5.3 log2 enrichment (interaction score)

**Q.** With “GGCUAGAACUAGUGGAUCCCCCGGCGCCCGGCGGCUCGAGCCCGGGUAAGUCUAAAUAGUCUGCAUGCCGCCGGGCGCCAUGCCUGCAGGUCGACUCUAGAAAACAUG” as the sequence, how does the binding signal [4] read?
**A.** The binding signal was 3.14 log2 enrichment (interaction score).

**Q.** And the binding signal [5]?
**A.** Its binding signal is 3.59 log2 enrichment (interaction score).

**Q.** For “GGCUAGAACUAGUGGAUCCCCCGGCGCCCGGCGGCUCGAGCCCGGGUAAGUGUAAAUCGUCUGCAUGCCGCCGGGCGCCAUGCCUGCAGGUCGACUCUAGAAAACAUG”, which binding signal [6] is on record?
**A.** The binding signal was 5.66 log2 enrichment (interaction score).

**Q.** With “GGCUAGAACUAGUGGAUCCCCCGGCGCCCGGCGGCUCGAGCCCGGGUAAGUGAAAAUAGUCUGCAUGCCGCCGGGCGCCAUGCCUGCAGGUCGACUCUAGAAAACAUG” as the sequence, how does the binding signal [7] read?
**A.** The binding signal was 1.35 log2 enrichment (interaction score).

**Q.** What about the binding signal [8] of the same sequence?
**A.** Its binding signal is 3.65 log2 enrichment (interaction score).

**Q.** Which results are given for “GGCUAGAACUAGUGGAUCCCCCGGCGCCCGGCGGCUCGAGCCCGGGUAAGUGUAUAUAGUCUGCAUGCCGCCGGGCGCCAUGCCUGCAGGUCGACUCUAGAAAACAUG”?
**A.** binding signal [9]: 6.81 log2 enrichment (interaction score); binding signal [10]: 1.55 log2 enrichment (interaction score); binding signal [1]: 4.97 log2 enrichment (interaction score)

**Q.** How did the binding signal [2] turn out when “GGCUAGAACUAGUGGAUCCCCCGGCGCCCGGCGGCUCGAGCCCGGGUAAGUGUAAGUAGUCUGCAUGCCGCCGGGCGCCAUGCCUGCAGGUCGACUCUAGAAAACAUG” was run?
**A.** Its binding signal is 1.68 log2 enrichment (interaction score).

**Q.** And the binding signal [11]?
**A.** The binding signal was 0.98 log2 enrichment (interaction score).

**Q.** What does the source list for “GGCUAGAACUAGUGGAUCCCCCGGCGCCCGGCGGCUCGAGCCCGGGUAAGUGUAAAUAGUCUGCAUGCCGCCGGGCGCCAUGCCUGCAGGUCGACUCUAGAAAACAUG”?
**A.** binding signal [12]: 5.91 log2 enrichment (interaction score); binding signal [13]: 4.09 log2 enrichment (interaction score); binding signal [2]: 3.82 log2 enrichment (interaction score); binding signal [14]: 0.25 log2 enrichment (interaction score); binding signal [15]: 3.86 log2 enrichment (interaction score); binding signal [11]: 2.43 log2 enrichment (interaction score); binding signal [9]: 3.48 log2 enrichment (interaction score); binding signal [10]: 2.84 log2 enrichment (interaction score); binding signal [3]: 1.87 log2 enrichment (interaction score); binding signal [7]: 7.48 log2 enrichment (interaction score); binding signal [16]: 5.56 log2 enrichment (interaction score)

**Q.** Which binding signal [17] does the source give for “GGCUAGAACUAGUGGAUCCCCCGGCGCCCGGCGGCUCGAGCCCGGGUAAGUGUACAUAGUCUGCAUGCCGCCGGGCGCCAUGCCUGCAGGUCGACUCUAGAAAACAUG” here?
**A.** The binding signal was 2.63 log2 enrichment (interaction score).

**Q.** And the binding signal [1]?
**A.** The binding signal was 3.39 log2 enrichment (interaction score).

**Q.** For “GGCUAGAACUAGUGGAUCCCCCGGCGCCCGGCGGCUCGAGCCCGGGUAAGUGUCAAUAGUCUGCAUGCCGCCGGGCGCCAUGCCUGCAGGUCGACUCUAGAAAACAUG”, which binding signal [18] is on record?
**A.** Its binding signal is 5.27 log2 enrichment (interaction score).

**Q.** Which binding signal [6] does the source give for “GGCUAGAACUAGUGGAUCCCCCGGCGCCCGGCGGCUCGAGCCCGGGUAAGUGUAAAUUGUCUGCAUGCCGCCGGGCGCCAUGCCUGCAGGUCGACUCUAGAAAACAUG” here?
**A.** Its binding signal is 0.55 log2 enrichment (interaction score).

**Q.** Which results are given for “GGCUAGAACUAGUGGAUCCCCCGGCGCCCGGCGGCUCGAGCCCGGGUAAGCGUAAAUAGUCUGCAUGCCGCCGGGCGCCAUGCCUGCAGGUCGACUCUAGAAAACAUG”?
**A.** binding signal [12]: 6.36 log2 enrichment (interaction score); binding signal [19]: 2.28 log2 enrichment (interaction score); binding signal [16]: 6.96 log2 enrichment (interaction score)

**Q.** For “GGCUAGAACUAGUGGAUCCCCCGGCGCCCGGCGGCUCGAGCCCGGGUAAGUGUUAAUAGUCUGCAUGCCGCCGGGCGCCAUGCCUGCAGGUCGACUCUAGAAAACAUG”, which binding signal [20] is on record?
**A.** Its binding signal is 2.41 log2 enrichment (interaction score).

**Q.** What about the binding signal [13] of the same sequence?
**A.** Its binding signal is 4.73 log2 enrichment (interaction score).

**Q.** What about the binding signal [14] of the same sequence?
**A.** Its binding signal is 2.7 log2 enrichment (interaction score).
